Screens (PubChem BioAssay)
DAX1 inh-1: inhibitors of human orphan nuclear receptor DAX1 (NR0B1); HEK293 Gal4-DAX1 luciferase reporter, luminescence; inhibition, % at 6.75 µM; hit rate 0.99% among 340,000;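 active = inhibition above the mean over all tested compounds plus 3 SD, cut at about 4.2% in these data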;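 note: 0% = DAX1-transfected cells with DMSO and 100% = empty-vector control cells with DMSO; inhibition shows as a rise in luminescence from relieved DAX1 repression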
SMARCA2 act: increases SMARCA2 function in MMTV reporter cells; MG213 cells, MMTV-luciferase reporter, dexamethasone, overnight; activation, % at 9.1 µM; hit rate 1% among 370,000; in the data active = activation above about 7.8%;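 note: 0% = vehicle wells and 100% = reference activator wells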
ssDAF-12 act: S. stercoralis DAF-12 activation, primary screen; hit rate 1% among 370,000; HEK293 ssDAF-12/GRIP1 lit1-tk-luc reporter, luminescence; % of 3 µM dafachronic acid response; activation, % at 6.8 µM;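 active = activation above the mean over all tested compounds plus 3 SD, cut at about 0.9% in these data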;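 note: 0% = DMSO-only wells and 100% = 3 µM delta7-dafachronic acid wells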
hgDAF-12 ag: activates the H. glycines DAF-12 receptor ligand-binding domain. HEK293 GAL4-hgDAF12 UAS-luciferase reporter, agonist luminescence; normalized to butyrate control. hit rate 1.8% among 370,000. activation, % at 6.8 µM;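 active = activation above a cutoff set at the mean of all screened compounds plus 3 SD, cut at about 10% in these data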;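 note: 0% = DMSO wells and 100% = sodium butyrate wells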
hcDAF12 agonist: activators of H. contortus DAF-12 nuclear receptor | HEK293 hcDAF-12 lit1-tk-luc reporter, luminescence; 0% DMSO, 100% Δ7-dafachronic acid | activation, % at 6.8 µM | hit rate 1.4% among 370,000 | AID 652067;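 active = activation above the mean of all tested compounds plus 3 SD, cut at about 5.5% in these data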;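 note: 100% = response to 3 µM Δ7-dafachronic acid high control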
DAX1 inh-2: DAX1 (NR0B1) inhibition, primary screen; HEK293T StAR-luciferase reporter, SF-1/DAX-1 repression relief; hit rate 1.1% among 370,000; inhibition, % at 6.8 µM;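 active = inhibition above the mean over all tested compounds plus 3 SD, cut at about 3.6% in these data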;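 note: 0% = DAX-1 cells with DMSO and 100% = cells lacking DAX-1 with DMSO; higher inhibition means more luminescence from relief of DAX-1 repression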
SMARCA2 act conf: SMARCA2 activation, confirmation screen. shares compounds with SMARCA2 act. MG213 cells, MMTV-luciferase with dexamethasone, luminescence, overnight; MG213 cells expressing E1A, Rb sequestered; DMSO wells 0%, reference activator 100%. activation, % at 9.1 µM. hit rate 30% among 3,500. AID 652260;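 active = activation above its plate's cutoff, the mean activation of tested wells plus 3 SD, cut at about 7.9% in these data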
VP16 Luc act: activates GAL4-VP16 luciferase, flagging SMARCA2 activator hits; HEK293 GAL4-VP16 pG5luc reporter, luciferase luminescence; scaled: DMSO wells 0%, SAHA wells 100%; activation, % at 9.1 µM; shares compounds with SMARCA2 act; hit rate 41% among 3,500;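 active = activation above the solvent-only control well mean plus 3 SD, averaged across control plates, cut at about 5.2% in these data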
LXRb hcDAF ctr: LXR-beta agonism as hcDAF-12 counter-screen | shares compounds with hcDAF12 agonist | HEK293 Gal4-LXR tk-luc reporter, luminescence, 24 h; normalized: DMSO 0%, positive control 100% | activation, % at 6.8 µM | 3,400 tested, under 10 active;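 active = mean percent activation of the reporter above a cutoff set as the average over tested compounds plus their standard deviation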
Target sequence (P55055 whole entry, looked up, the tested form may be a part): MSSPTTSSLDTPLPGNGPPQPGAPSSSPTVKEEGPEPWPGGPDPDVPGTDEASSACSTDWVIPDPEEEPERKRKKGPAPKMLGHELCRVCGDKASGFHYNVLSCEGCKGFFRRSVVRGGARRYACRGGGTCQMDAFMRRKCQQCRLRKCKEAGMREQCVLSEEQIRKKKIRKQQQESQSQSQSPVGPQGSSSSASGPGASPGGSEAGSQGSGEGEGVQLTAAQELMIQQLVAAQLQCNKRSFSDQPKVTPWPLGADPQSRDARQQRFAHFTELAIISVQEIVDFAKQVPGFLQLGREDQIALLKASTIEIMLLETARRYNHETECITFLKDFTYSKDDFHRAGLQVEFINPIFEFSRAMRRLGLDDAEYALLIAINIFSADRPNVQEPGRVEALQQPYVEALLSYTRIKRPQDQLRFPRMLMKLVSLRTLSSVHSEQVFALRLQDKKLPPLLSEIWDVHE
hcDAF12 conf: confirmation of H. contortus DAF-12 agonists | shares compounds with hcDAF12 agonist | HEK293 hcDAF-12 lit1-tk-luc reporter, luminescence; % of Δ7-dafachronic acid response | activation, % at 6.8 µM | hit rate 61% among 3,400 | AID 743032;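 active = mean activation across triplicate tests above the threshold derived from the earlier primary screen, cut at about 5.5% in these data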;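 note: 0% = DMSO only wells and 100% = 3 µM Δ7-dafachronic acid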
hgDAF12 conf: confirmation of H. glycines DAF-12 agonists; shares compounds with hgDAF-12 ag; HEK293 GAL4-hgDAF12 luciferase reporter, agonist mode; percent of butyrate response; activation, % at 6.8 µM; hit rate 80% among 3,300;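 active = mean activation over triplicate wells above the hit cutoff derived from the earlier primary screen, cut at about 11% in these data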;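 note: 0% = DMSO low control and 100% = 2 mM sodium butyrate high control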
LXR ag 2: activates human LXR-beta, counter-screen for DAF-12 agonists. shares compounds with hgDAF-12 ag. HEK293 Gal4-LXR luciferase reporter, 24 h. activation, % at 6.8 µM. 3,300 tested, under 10 active. AID 743051;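 active = mean activation of the triplicate above a set limit carried over from the primary screen, none filed active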
The depositor's hits bear a star. In the library only some 4.8% were active in any assay of this set; here they are far more common.

COc1cc(SC)ccc1C(=O)Nc1ccon1 was read as DAX1 inh-1 0, SMARCA2 act 2, ssDAF-12 act -1, hgDAF-12 ag 6, hcDAF12 agonist 4 and DAX1 inh-2 0.
COc1ccc(CN2C[C@]3(C=C4CCCCC4n4c(=O)n(-c5ccccc5)c(=O)n43)N=C2NC(=O)c2ccccc2)c(OC)c1 (stereo partly specified) was read as SMARCA2 act -1, ssDAF-12 act -1, hgDAF-12 ag -6, hcDAF12 agonist -1 and DAX1 inh-2 -1.
Screening O=C(/C=C/c1ccccc1Cl)Nc1cccnc1 returned DAX1 inh-1 2, SMARCA2 act 9.0*, ssDAF-12 act 1, hgDAF-12 ag 19*, hcDAF12 agonist 5, DAX1 inh-2 3, SMARCA2 act conf 8.3*, VP16 Luc act 7.5*, hgDAF12 conf 21* and LXR ag 2 1.
Screening Cc1ccc(C2=NNC3(CCOC(C)(C)C3)S2)cc1 (stereo unspecified) returned DAX1 inh-1 2, SMARCA2 act 11*, ssDAF-12 act 1.0*, hgDAF-12 ag 17*, hcDAF12 agonist 11*, DAX1 inh-2 4.0*, SMARCA2 act conf 9.9*, VP16 Luc act 3, hgDAF12 conf 6 and LXR ag 2 0.
Cc1cc(NC(=O)c2ccc(Br)cc2)nc(C)n1 was read as DAX1 inh-1 -1, SMARCA2 act -2, ssDAF-12 act -1, hgDAF-12 ag 0, hcDAF12 agonist 0 and DAX1 inh-2 0.
For COc1ccc2cc(-c3ccccc3)c(=O)oc2c1 the results were DAX1 inh-1 2, SMARCA2 act 9.7*, ssDAF-12 act 1, hgDAF-12 ag 14*, hcDAF12 agonist 3, DAX1 inh-2 2, SMARCA2 act conf 3, VP16 Luc act 9.2*, hgDAF12 conf 16* and LXR ag 2 1.
For O=c1c2c(nc3cc(-c4cccc(F)c4)[nH]n13)CCC2 the results were DAX1 inh-1 1, SMARCA2 act 12*, ssDAF-12 act 0, hgDAF-12 ag 20*, hcDAF12 agonist 4, DAX1 inh-2 3, SMARCA2 act conf 8.0*, VP16 Luc act 12*, hgDAF12 conf 17* and LXR ag 2 1.
For O=C(O)Cn1cc(/C=c2/sc3nc4ccccc4n3c2=O)c2ccccc21 the results were DAX1 inh-1 2, SMARCA2 act 10*, ssDAF-12 act 0, hgDAF-12 ag 17*, hcDAF12 agonist 5.9*, DAX1 inh-2 3, SMARCA2 act conf 3, VP16 Luc act 8.8*, hgDAF12 conf 11* and LXR ag 2 0.
N/C(=N\OC(=O)c1ccccc1Cl)c1cccnc1 was read as DAX1 inh-1 1, SMARCA2 act 8.8*, ssDAF-12 act 1.9*, hgDAF-12 ag 15*, hcDAF12 agonist 9.7*, DAX1 inh-2 3, SMARCA2 act conf 18*, VP16 Luc act 7.8*, LXRb hcDAF ctr 1, hcDAF12 conf 6.4*, hgDAF12 conf 14* and LXR ag 2 1.
Screening CCn1nc(C)cc1C(=O)N1CCc2c([nH]c3ccccc23)C1c1cc(F)ccc1F (stereo unspecified) returned SMARCA2 act 9.0*, ssDAF-12 act 1, hgDAF-12 ag 14*, hcDAF12 agonist 6.2*, DAX1 inh-2 1, SMARCA2 act conf 4, VP16 Luc act 6.3*, hgDAF12 conf 13* and LXR ag 2 0.
Cc1ccc2nc(SCn3nnc4ccccc4c3=O)[nH]c2c1 was read as DAX1 inh-1 4, SMARCA2 act 8.4*, ssDAF-12 act 1.8*, hgDAF-12 ag 24*, hcDAF12 agonist 9.8*, DAX1 inh-2 4.1*, SMARCA2 act conf 8.1*, VP16 Luc act 13*, LXRb hcDAF ctr 1, hcDAF12 conf 10*, hgDAF12 conf 16* and LXR ag 2 1.
Screening COc1ccc(C2=Nn3c(nnc3-c3ccccn3)SC2)cc1OC returned DAX1 inh-1 0, SMARCA2 act 4, ssDAF-12 act -2, hgDAF-12 ag -4, hcDAF12 agonist -3 and DAX1 inh-2 1.
COc1cc(C2CC=C(C(=O)O)C(c3ccccc3F)N2S(=O)(=O)c2ccc(C)cc2)cc(OC)c1OC (stereo unspecified) was read as SMARCA2 act -4, ssDAF-12 act -2, hgDAF-12 ag 3, hcDAF12 agonist -1 and DAX1 inh-2 -1.
For CC[C@@H](CCCc1ccccc1OC)CCS(=O)(=O)C(C)(C)C the results were SMARCA2 act -3, ssDAF-12 act -2, hgDAF-12 ag 1, hcDAF12 agonist -1 and DAX1 inh-2 -1.
`CC1CCCCC1C(=O)N1CCC(Oc2cccnc2)CC1` (stereo unspecified) gave SMARCA2 act 2, ssDAF-12 act -1, hgDAF-12 ag -1, hcDAF12 agonist -1 and DAX1 inh-2 0.
O=C(Nc1ccc(N2CCCCCC2)cc1)c1ccccc1Cl was read as DAX1 inh-1 2, SMARCA2 act 8.0*, ssDAF-12 act 1, hgDAF-12 ag 17*, hcDAF12 agonist 1, DAX1 inh-2 1, SMARCA2 act conf 5, VP16 Luc act 8.0*, hgDAF12 conf 19* and LXR ag 2 1.
Cc1ccc2c(c1)C(=NC1CCCCC1)c1cc3ccccc3nc1-2 was read as DAX1 inh-1 1, SMARCA2 act 11*, ssDAF-12 act 2.4*, hgDAF-12 ag 20*, hcDAF12 agonist 15*, DAX1 inh-2 4.2*, SMARCA2 act conf 11*, VP16 Luc act 7.6*, hgDAF12 conf 18* and LXR ag 2 1.
